From PubChem
USP10 inh: human USP10 deubiquitinase inhibition | purified USP10, Ub-rhodamine fluorescence, 60 min | AID 1645856 | actives 1.1% (n = 47,000) | Q14694 | inhibition, % at 20 µM
USP17 inh: inhibitors of human USP17 deubiquitinase; A8MUK1; purified USP17, Ub-rhodamine cleavage fluorescence, 3 h; inhibition, % at 50 µM; actives 6.5% (n = 47,000); AID 1645855
UCHL1 block: inhibitors of human UCHL1 deubiquitinase | P09936 | purified UCHL1, Ub-rhodamine cleavage fluorescence | inhibition, % at 20 µM | actives 0.2% (n = 47,000)
USP7 inh: human USP7 deubiquitinase inhibition. inhibition, % at 20 µM. actives 0.3% (n = 47,000). purified USP7, Ub-rhodamine cleavage fluorescence. Q93009
Target sequence (Q93009 whole entry, looked up): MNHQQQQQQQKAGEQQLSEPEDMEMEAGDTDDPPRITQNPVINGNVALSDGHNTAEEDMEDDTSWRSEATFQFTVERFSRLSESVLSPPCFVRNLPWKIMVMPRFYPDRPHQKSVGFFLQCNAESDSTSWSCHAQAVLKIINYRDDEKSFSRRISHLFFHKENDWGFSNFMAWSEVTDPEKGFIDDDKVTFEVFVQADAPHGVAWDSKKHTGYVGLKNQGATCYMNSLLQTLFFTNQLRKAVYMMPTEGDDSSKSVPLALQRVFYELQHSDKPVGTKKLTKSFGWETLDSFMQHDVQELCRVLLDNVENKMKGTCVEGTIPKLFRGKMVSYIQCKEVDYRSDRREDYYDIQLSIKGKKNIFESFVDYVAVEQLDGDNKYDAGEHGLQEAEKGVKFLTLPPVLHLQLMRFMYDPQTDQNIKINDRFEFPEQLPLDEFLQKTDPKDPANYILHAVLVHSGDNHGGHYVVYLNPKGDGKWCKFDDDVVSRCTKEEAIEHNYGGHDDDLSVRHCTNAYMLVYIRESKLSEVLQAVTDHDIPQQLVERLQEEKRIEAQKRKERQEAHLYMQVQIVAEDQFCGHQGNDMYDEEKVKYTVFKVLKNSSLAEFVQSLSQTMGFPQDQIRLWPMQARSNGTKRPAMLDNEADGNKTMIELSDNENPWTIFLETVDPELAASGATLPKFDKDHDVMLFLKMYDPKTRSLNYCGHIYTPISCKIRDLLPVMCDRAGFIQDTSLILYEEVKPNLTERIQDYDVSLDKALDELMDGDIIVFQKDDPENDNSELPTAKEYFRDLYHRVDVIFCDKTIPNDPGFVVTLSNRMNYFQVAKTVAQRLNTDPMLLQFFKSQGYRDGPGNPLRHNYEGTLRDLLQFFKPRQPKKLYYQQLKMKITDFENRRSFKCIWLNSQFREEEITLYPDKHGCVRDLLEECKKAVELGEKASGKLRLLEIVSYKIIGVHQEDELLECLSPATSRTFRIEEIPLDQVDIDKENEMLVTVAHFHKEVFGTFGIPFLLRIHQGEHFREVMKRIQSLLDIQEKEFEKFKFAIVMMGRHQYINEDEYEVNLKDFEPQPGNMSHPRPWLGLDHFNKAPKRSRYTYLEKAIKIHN
USP8 inh: human USP8 deubiquitinase inhibition; P40818; purified USP8, Ub-rhodamine cleavage fluorescence, 30 min; inhibition, % at 20 µM; actives 4.2% (n = 47,000); AID 1645853
USP30 inh: blocks human USP30 ubiquitin-rhodamine cleavage | AID 1645860 | purified USP30, Ub-rhodamine cleavage fluorescence | actives 5.3% (n = 47,000) | inhibition, % at 25 µM | Q70CQ3
Each line names hits and unclear results; the compound was inactive in the other large screens. A selection: hits, their analogues and other compounds. The true share with any hit is near 13%. Cut-off read from the data, not from the text of the source: active = inhibition above about 30%; inactive = the rest.

COC(=O)c1ccc(OC(=O)C(NS(=O)(=O)c2ccc3c(c2)OCCO3)C(C)C)cc1 (configuration not stated)	none
Cc1c(Cl)cccc1NC(=O)Cn1c(=O)c2ccccc2n2nncc12	USP17 inh 50
O=C(COC(=O)C1(c2ccccc2F)CCCC1)Nc1ccc2c(c1)OCO2	USP17 inh 41, USP8 inh 44, USP30 inh 37
Cc1ccc(OCC2Cn3c(nc4c3c(=O)[nH]c(=O)n4C)O2)cc1C (configuration not stated)	USP17 inh 66 (no result: USP30 inh)
O=C(C1CC1)N1CCC(CCOc2ccc(F)cc2)CC1	none
COc1ccccc1N1CCn2c(nc3cc(NS(C)(=O)=O)ccc32)C1	USP17 inh 40
COc1ccc(CCNC(=O)CSc2nc3c(cnn3-c3ccc(C)cc3)c(=O)[nH]2)cc1OC	none
COc1ccccc1CNC(=O)C1c2ccccc2C(=O)N1Cc1ccc(C)cc1 (configuration not stated)	USP17 inh 75, USP30 inh 86
COc1ccc(CNC(=O)[C@H](C)N2C(=O)N3CCc4c([nH]c5ccc(OC)cc45)[C@@]3(C)C2=O)cc1	USP17 inh 50
O=C(CCCn1c(=O)[nH]c2ccccc2c1=O)N1CCC(O)(c2ccc(Cl)cc2)CC1	none
COc1ccc(OC)c(NC(=O)C2=C(C)Nc3ncnn3C2c2ccccn2)c1 (configuration not stated)	none
CC1(C)CC(=O)C2=C(C1)Nc1ccccc1N(C(=O)C(F)(F)F)C2c1cccs1 (configuration not stated)	USP17 inh 64.1, USP8 inh 89.1
O=C(NCCc1c[nH]c2ccc(F)cc12)C(=O)Nc1cccc2ncccc12	USP17 inh 44.9
O=C(NCc1ccc2c(c1)OCO2)c1cc2occc2c(Nc2ccc(F)cc2)n1	none
O=C(CCCn1c(=O)c2ccccc2n(Cc2cc(=O)n3ccccc3n2)c1=O)NCc1ccco1	none
COc1cc2c(cc1OC)CN(Cc1cc(=O)n3ccsc3n1)CC2	USP8 inh 56
COc1cccc(CNC(=O)[C@H](C)N2C(=O)N3CCc4c([nH]c5ccc(OC)cc45)[C@@]3(C)C2=O)c1	none
COc1ccc(CCNC(=O)C(=O)c2c(C)n(C)c3ccccc23)cc1OC	USP17 inh 47.6
c1coc(CNc2nc3ccccc3c3nc(-c4ccncc4)nn23)c1	none
O=C(CCc1ccccc1)Nc1ccc2c(c1)nc1n2CCN(C2CCCC2)C1	USP8 inh 30.7
Cc1sc(NC(=O)CN2CCCCC2)nc1-c1ccc2c(c1)CCN2C(=O)C1CCCCC1	none
O=C(CSc1nc(C(F)(F)F)cc(=O)[nH]1)NCc1ccccc1	none
COC(=O)c1ccc2c(=O)n(CCCCCC(=O)N3CCC(Cc4ccccc4)CC3)c(=O)[nH]c2c1	none
O=C(Nc1cccc(S(=O)(=O)N2CCCCC2)c1)c1cccc2ccccc12	none
COc1cc(OC)cc(-c2noc(Cn3c(=O)[nH]c4cc5c(cc4c3=O)OCO5)n2)c1	USP8 inh 82 (no result: USP17 inh)
Cc1cccc(OCC(=O)Nc2ccc3c(c2)NC(=O)CO3)c1	USP17 inh 41
O=C1c2c(O)cccc2C2(Oc3cccc4cccc(c34)O2)C2OC12 (configuration not stated)	USP10 inh 34, USP17 inh 98, USP8 inh 84, USP30 inh 33
CCN(CC)c1ncc2c(n1)CCC(C(=O)N1CCCC1)C2 (configuration not stated)	none
Cc1cccc(NC(=O)c2cc(-c3ccc(C)c(C)c3O)n[nH]2)c1	USP17 inh 88, USP8 inh 81, USP30 inh 76
Cc1ccc(CN(C)C(=O)c2cccc3cccnc23)c(C)c1	none
Cc1ccc(CNC(=O)N2CCC(c3nc(C(=O)N(C)C)c(C)o3)CC2)cc1	USP30 inh 31.0
Cc1ccc(-c2noc(Cn3c(=O)[nH]c4cc5c(cc4c3=O)OCO5)n2)cc1	USP8 inh 55
Cc1nnc(NC(=O)CCc2nc(-c3ccc(C)n(C(C)C)c3=O)no2)s1	none (no result: USP17 inh)
COc1ccc(C(CNC(=O)c2cc(-c3ccc(C)c(C)c3)on2)N2CCOCC2)cc1 (configuration not stated)	USP30 inh 35.4
CS(=O)(=O)c1cccc(-c2nnc(NC(=O)c3ccc(Cc4ccccc4)cc3)o2)c1	USP10 inh 41, USP8 inh 35, USP30 inh 35
CCc1ccc(NC(=O)c2nnn(-c3cccc(C)c3)c2C)cc1	none
C=C(C)Cn1c(N2CCC(Cc3ccccc3)CC2)nc2c1c(=O)[nH]c(=O)n2C	USP30 inh 36.7
CC(C)(C)c1cc(C(=O)N2CCOCC2c2ccn[nH]2)n[nH]1 (configuration not stated)	none
O=C(c1cccc(F)c1)N1CCC(c2nccnc2-c2ncc[nH]2)CC1	none
Cc1cccc(NC(=O)CSc2nnc(CNc3ccc(Cl)cc3)n2C)c1C	USP8 inh 43.5
O=C(COc1nsnc1N1CCOCC1)Nc1ccc(F)cc1F	none
O=C(CN1CCOCC1)Nc1nc(-c2ccc3c(c2)CCN3C(=O)C2CC2)cs1	none
CCn1nc(C)c(CNC(=O)c2[nH]c3ccc(C)cc3c2NC(=O)c2cccc(C)c2)c1C	USP17 inh 77, USP30 inh 88
O=C(COC(=O)c1ccccc1F)Nc1ccc2[nH]c(=O)[nH]c2c1	none
CC(NC(=O)C1CCN(S(C)(=O)=O)c2ccccc2O1)c1ccccc1 (configuration not stated)	USP30 inh 32.6
Cn1c(=O)sc2cc(NC(=O)c3ccc(Br)cc3)ccc21	USP17 inh 58.8
COc1ccc(C(=O)N2CCCn3nc(-c4ccncc4)cc3C2)cn1	none (no result: USP30 inh)
O=C1COc2ccc(C(=O)COC(=O)c3ccc4ccccc4n3)cc2N1	USP17 inh 44
O=C(CSc1ccc2nnc(-c3ccc(Cl)cc3)n2n1)c1ccccc1	none
CCCOC(=O)c1cc(NC(=O)c2ccc(OCC)c(Cl)c2)ccc1N1CCOCC1	none
Cc1ccsc1Cn1nccc1NC(=O)c1cccnc1SC(F)F	none
N=c1sccn1CC(=O)Nc1ccc(Oc2ccccc2)cc1	none
C/C=C(\C)C(O)C(C)/C=C(C)/C=C/C/C(C)=C/Cc1oc(OC)c(C)c(=O)c1C (configuration not stated)	none
Cc1cc(C)c(NC(=O)CSC2=C(C#N)C(c3ccc(C)o3)C3=C(CCCC3=O)N2)c(C)c1 (configuration not stated)	USP30 inh 35
COc1ccc(C(=O)CSc2nnc3n(Cc4ccc(C)cc4)c(=O)c4ccccc4n23)cc1OC	USP30 inh 45.4
CO/C1=C\C(C)=C/[C@@H](C)[C@@H](O)[C@@H](C)C/C(C)=C/C=C/[C@H](OC)[C@@H]([C@@H](C)[C@@H](O)[C@H](C)[C@@]2(O)C[C@@H](OC(=O)/C=C/C(N)=O)[C@H](C)[C@@H](C(C)C)O2)OC1=O	USP17 inh 56
Cc1ccc(CNC(=O)Cn2cnc(S(=O)(=O)N3CCC(C)CC3)c2)cc1	none
CCn1c(=O)c(-c2ccc(C(=O)Nc3ccccc3F)cc2)nc2cccnc21	USP17 inh 47.7
